The campaign covered roughly 300,000 compounds. About 37,000 (12%) were called active. Cut-off read from the data, not from the text of the source: active = max response mostly above about 13% (no sharp cut-off); inactive = mostly below about 14%. Shown is part of a subset that was picked to be rich in actives.
Experiment: Cycloheximide Counterscreen for Small Molecule Inhibitors of Shiga Toxin; note: read at 38.3 µM for the half of the compounds with a filed dose; 0% is about no effect
Conditions: cell reporter, cycloheximide protein synthesis inhibition counterscreen; hits give high values

| Compound | max response |
| --- | --- |
| CSCCC(NC(=O)c1cc([N+](=O)[O-])cc([N+](=O)[O-])c1)c1nc2ccccc2[nH]1 (configuration not stated) | -1.41% (inactive) |
| O=C(CNC(=O)c1ccccc1F)c1ccc(Br)cc1 | 57.7% (active) |
| Cc1nc2ccc(NC(=O)N3CCC(c4ccccc4)C3)cc2nc1C (configuration not stated) | -1.48% (inactive) |
| COc1ccc2c3c(c(=O)oc2c1)C1O[C@](CCCCN2C(=O)c4ccccc4C2=O)(Cc2c1ccc1ccccc21)O3 | -1.56% (inactive) |
| Cc1c(C(=O)NC(=S)NCc2cccnc2)oc2ccccc12 | 6.33% (inactive) |
| Cc1ccc(C)c(N2C(=O)CS/C2=N\NC(=O)c2ccccc2Cl)c1 | -3.78% (inactive) |
| Cc1cc(C)nc(N/N=C/c2ccncc2)n1 | 0.636% (inactive) |
| COc1ccc(/C=C/c2nnc(NC(=O)C(C)C)s2)cc1 | 13.9% (active) |
| CC(C)c1nnc(NC(=O)CCC(=O)N2CCN(c3cccc(Cl)c3)CC2)s1 | 4.84% (inactive) |
| COc1ccc2oc(=N)c(C(=O)Nc3ccc(Br)cc3)cc2c1 | -2.54% (inactive) |
| COC(=O)Cn1cc(/C=C/[N+](=O)[O-])c2ccccc21 | 0.349% (inactive) |
| COc1cc2c(cc1OC)C(C(=O)Nc1cc(C)c(OC)c(C)c1)CC(=O)N2 (configuration not stated) | -2.52% (inactive) |
| O=C(Cc1ccc(F)cc1)NC1CCCC1 | 5.3% (inactive) |
| O=C(NCCCNC(=O)c1ccccc1Cl)c1cnccn1 | -1.06% (inactive) |
| COC(=O)c1ccccc1NC(=O)C1(S(=O)(=O)c2ccc(Cl)cc2)CC1 | -5.97% (inactive) |
| C=CCOc1cccc(CNCc2cccnc2)c1 | 1.07% (inactive) |
| CCCn1c(=N)n(CC(=O)c2ccc(Cl)c(Cl)c2)c2ccccc21 | -0.499% (inactive) |
| O=C(c1ccco1)N1CCN(Cc2cccc(C(F)(F)F)c2)CC1 | -3.76% (inactive) |
| N#Cc1ccc(S(=O)(=O)NCC(=O)OCC(=O)NCCc2ccccc2)cc1 | 1.22% (inactive) |
| Cc1cc(C)cc(NS(=O)(=O)c2ccc(Oc3ncc(C(F)(F)F)cc3Cl)cc2)c1 | -3.33% (inactive) |
| CCc1nc(SCC(=O)Nc2ccccc2OC)n[nH]1 | -2% (inactive) |
| CC(C)(C)c1ccc(C(=O)CSc2ncn[nH]2)cc1 | 37.3% (active) |
| CCOc1ncccc1C(=O)NCCc1ccc(OC)cc1 | -4.4% (inactive) |
| Cc1nc2ccccc2nc1N/N=C/c1ccc(O)cc1O | 25% (active) |
| COCCCNC(NC(=O)c1ccc(OC)cc1)C(Cl)(Cl)Cl (configuration not stated) | -1.44% (inactive) |
| CCOC(=O)C1(CCOc2ccccc2)CCN(Cc2cc(OC)c(O)cc2Cl)CC1 | -2.51% (inactive) |
| c1ccc(-c2csc(N3CCc4ccccc4C3)n2)cc1 | 36.5% (active) |
